PubChem BioAssay (NCATS)
Records with an inconclusive call do not appear. Values without a mark were called inactive. Activity calls are given as the source filed them. Calls follow the shape of the dose curve; as a rule, active = well fitted inhibition curve with a large enough effect; inconclusive = small, poorly fitted or top-dose-only effect; inactive = no such curve, though single readings can be large or run the other way.

Test: qHTS assay to identify inhibitors of the type 1 interferon - major histocompatibility complex class I in skeletal muscle: Counter screen cell viability and HiBit confirmation (AID 1347412); also: nearly all actives have a fitted effect of over 60% in size
Conditions: iHSKM muscle cells + IFN-b, HiBiT or CellTiter-Glo, 24 h, Viability
Method in brief: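 After 24 h with human IFN-beta (4 ng/ml) and compound titrations (top 46 uM final, 1:3, 12 points), HLA-B HiBit myoblasts were lysed for either Nano-Glo HiBiT luminescence or CellTiter Glo viability on paired plates.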
% is scaled to controls: 0 for no effect and ±100 for the full control effect; potency is read from the fitted curve at half-maximal effect.

SMILES | Potency | activity change, negative = inhibition (at 45.9 µM (top of the series)) [%]
C[n+]1cc2c3c(ccc2c2ccc4cc5c(cc4c21)OCO5)OCO3 | 2.22 µM (active) | –
C[C@]12C=CC(=O)C=C1CC[C@H]1[C@@H]3C[C@@H](O)[C@](O)(C(=O)CO)[C@@]3(C)C[C@H](O)[C@@]12F | – | 8.47
